46 compounds from the antibiotic and cytotoxicity screens of Wong et al. (2023) can be followed below.

Hit rate of the full screen: of about 39,000 compounds, about 3,300 (8.5%) were called active. What follows is part of a selection rich in actives, with near analogues and random picks from the rest.

This test deals with HepG2. Nature of the test: cytotoxicity call (relative viability < 0.9). Particulars: 10 µM.
With `C[C@H]1CCCCO[C@H](CN(C)C(=O)Nc2cccc3ccccc23)[C@@H](C)CN([C@@H](C)CO)C(=O)c2cc(NC(=O)NC3CCCCC3)ccc2O1`, the cytotoxicity call is “inactive”.
Take `CC(C)NCCCC[C@H](NC(=O)[C@H]1CCC(=O)N[C@@H](Cc2ccccc2)C(=O)N[C@H](Cc2ccc(O)cc2)C(=O)N[C@@H](CCCCNC(C)C)C(=O)N[C@H](CCCN=C(N)N)C(=O)N[C@@H](Cc2ccc3ccccc3c2)C(=O)NCC(=O)N1)C(N)=O`: the cytotoxicity call is “inactive”.
The same measure for `CS(=O)(=O)N1C[C@H]2CN(C(=O)c3cnccn3)C[C@@H]2C1`: “inactive”; for `Nc1nc(=O)c2c([nH]1)NC[C@H](CNc1ccc(C(=O)N[C@@H](CCC(=O)O)C(=O)O)cc1)N2C=O`: “inactive”.
With `COc1ccc(NC(=O)Nc2cccc3c2O[C@H](CN(C)Cc2ccc(C(=O)Nc4ccccc4N)cc2)[C@H](C)CN([C@@H](C)CO)C3=O)cc1` the entry was “inactive”; with `COc1ccc2cc1/C=C\NC(=O)[C@H](Cc1ccccc1)NC(=O)[C@@H]1[C@H](CCN1C(=O)[C@@H](NC(=O)[C@@H](C)N(C)C)C(C)C)O2`, “inactive”; with `CC(C)[C@H]1CC[C@@H](C)C[C@@H]1NC(=O)c1cccc2ccccc12`, “inactive”.
The same measure for `C[C@H](CO)N1C[C@H](C)[C@H](CN(C)S(=O)(=O)c2ccc(Cl)cc2)OCCCC[C@H](C)Oc2ccc(NS(=O)(=O)c3ccc(Cl)cc3)cc2C1=O`: “active”.
Regarding `COc1ccc(C#Cc2ccc3c(c2)[C@]2(C(=O)N3)[C@H](c3ccccc3OCCO)N3[C@H](c4ccccc4)[C@H](c4ccccc4)OC(=O)[C@H]3[C@@H]2C(=O)N2CCN(c3ncccn3)CC2)cc1`, the cytotoxicity call is “active”.
Consider `C[C@@H]1CN([C@@H](C)CO)C(=O)c2cc(NC(=O)c3ccccc3)ccc2O[C@@H](C)CCCCO[C@H]1CN(C)C(=O)Cc1ccccc1`, for which the cytotoxicity call is “inactive”.
With `O=C(Cc1ccncc1)NCC[C@@H]1CC[C@H](NC(=O)C2CCOCC2)[C@H](CO)O1` the entry was “inactive”; with `C[C@@H]1CN([C@H](C)CO)C(=O)c2cc(NC(=O)Cn3cnnn3)ccc2O[C@H]1CN(C)C(=O)NC1CCCCC1`, “inactive”.
Turning to `C[C@H]1CN([C@@H](C)CO)S(=O)(=O)c2ccc(-c3ccncc3)cc2O[C@@H]1CN(C)S(=O)(=O)c1ccccc1F`, the cytotoxicity call is “inactive”.
With `CC(C)CC#Cc1ccc2c(c1)O[C@H](CN(C)S(=O)(=O)c1ccc(F)cc1)[C@@H](C)CN([C@@H](C)CO)S2(=O)=O` the entry was “inactive”; with `CCNC(=O)C[C@@H]1CC[C@@H]2[C@H](COC[C@H](O)CN2S(=O)(=O)c2ccc(Oc3ccccc3)cc2)O1`, “inactive”.
The same measure for `C[C@@H]1CCCCO[C@@H](CN(C)Cc2ccc(Cl)c(Cl)c2)[C@@H](C)CN([C@H](C)CO)C(=O)c2cc(NC(=O)Nc3ccc4c(c3)OCO4)ccc2O1`: “inactive”; for `Cl.O=C(c1ccc(OCCN2CCCCC2)cc1)c1c(-c2ccc(O)cc2)sc2cc(O)ccc12`: “active”.
`COc1ccc(S(=O)(=O)Nc2ccc3c(c2)C(=O)N([C@H](C)CO)C[C@H](C)[C@H](CN(C)Cc2ccc(Cl)c(Cl)c2)OCCCC[C@@H](C)O3)cc1`: the cytotoxicity call is “active”.
The same measure for `C[C@@H]1CN([C@@H](C)CO)C(=O)c2cc(NC(=O)Nc3ccccc3)ccc2O[C@@H](C)C/C=C/CO[C@H]1CN(C)S(=O)(=O)c1ccc(F)cc1`: “active”; for `COc1ccc(S(=O)(=O)N(C)C[C@@H]2OCCCC[C@H](C)Oc3ccc(NC(=O)Nc4c(C)noc4C)cc3C(=O)N([C@H](C)CO)C[C@@H]2C)cc1`: “inactive”; for `C[C@H](CO)N1C[C@H](C)[C@@H](CN(C)C(=O)NC2CCCCC2)Oc2ccc(NC(=O)Nc3ccc(C(F)(F)F)cc3)cc2CC1=O`: “inactive”.
With `NC(=O)c1ccc[n+](CC(=O)N2CCCCC2)c1` the entry was “inactive”; with `C[C@H]1CN([C@@H](C)CO)C(=O)Cc2cc(NC(=O)Nc3cccc(C(F)(F)F)c3)ccc2O[C@H]1CN(C)S(=O)(=O)c1ccc(Oc2ccccc2)cc1`, “active”.
With `O=C(C[C@H]1CC[C@H]2[C@@H](COC[C@H](O)CN2C(=O)C2CC2)O1)NCc1ccncc1` the entry was “inactive”; with `Cc1ncc(NC(=O)c2ccc(CN3CCN(C)CC3)c(C(F)(F)F)c2)cc1Nc1nccc(-c2cccnc2)n1`, “active”.
In the case of `Cc1noc(C)c1S(=O)(=O)Nc1ccc2c(c1)CC(=O)N([C@H](C)CO)C[C@H](C)[C@@H](CN(C)Cc1ccc(-c3ccccc3)cc1)O2`, the cytotoxicity call was “active”.
For the compound `COc1cc(CO)cc(I)c1O[C@H]1C=C(C(=O)NCCO)C[C@@H](NC[C@@H]2CCCO2)[C@@H]1O`, the cytotoxicity call is “inactive”.
In the case of `CNC[C@H]1OCCCC[C@H](C)Oc2ccc(NC(=O)c3ccncc3)cc2C(=O)N([C@@H](C)CO)C[C@@H]1C`, the cytotoxicity call is “inactive”.
With `O=C(CN1CCOCC1)N[C@H]1CC[C@H](CCn2cc(C3CC3)nn2)O[C@@H]1CO` the entry was “inactive”; with `C[C@@H]1CN([C@H](C)CO)C(=O)c2cc(NC(=O)Nc3ccccc3)ccc2O[C@H]1CN(C)C(=O)Nc1ccc(C(F)(F)F)cc1`, “inactive”; with `C[C@H](CO)N1C[C@H](C)[C@H](CN(C)Cc2ccc(Cl)c(Cl)c2)Oc2ccc(NC(=O)Nc3ccccc3)cc2CC1=O`, “active”.
For `C[C@H](O)C#Cc1ccc2c(c1)O[C@@H](CN(C)C)[C@H](C)CN([C@@H](C)CO)S2(=O)=O`, the cytotoxicity call is “inactive”.
In the case of `COc1cc(OC)c2c(c1Cl)OC1(C2=O)C(O)=CC(=O)CC1C` (stereo not given), the cytotoxicity call was “inactive”.
With `C[C@@H]1CCCCO[C@H](CN(C)Cc2ccc(C(=O)O)cc2)[C@@H](C)CN([C@H](C)CO)C(=O)c2cc(NC(=O)c3ccccc3)ccc2O1` the entry was “inactive”.
With `C[C@H](CO)N1C[C@H](C)[C@H](CN(C)Cc2ccccc2)OCCCC[C@H](C)Oc2ccc(NC(=O)NC3CCCCC3)cc2C1=O` the entry was “inactive”; with `Cc1noc(C)c1NC(=O)N(C)C[C@@H]1Oc2c(NC(=O)Nc3cccc4ccccc34)cccc2C(=O)N([C@@H](C)CO)C[C@@H]1C`, “inactive”.
With `Cc1ccc(S(=O)(=O)Nc2cccc3c2O[C@@H](CN(C)S(=O)(=O)c2ccc(F)cc2)[C@@H](C)CN([C@@H](C)CO)C3=O)cc1` the entry was “inactive”.
As for `C[C@@H]1CCCCO[C@@H](CN(C)C(=O)c2ccccc2)[C@H](C)CN([C@H](C)CO)C(=O)c2cc(NC(=O)Nc3ccc(F)cc3)ccc2O1`, the cytotoxicity call is “inactive”.
The same measure for `CC(C)[C@H](NC=O)C(=O)OC[C@H](O)[C@H](O)[C@H](O)[C@H](O)COC(=O)[C@H](NC=O)C(C)C`: “inactive”.
The same measure for `C[C@@H]1CN([C@@H](C)CO)S(=O)(=O)c2ccc(C#CCN(C)C)cc2O[C@H]1CN(C)Cc1ccccn1`: “inactive”; for `COc1ccc(CN(C)C[C@@H]2OCCCC[C@@H](C)Oc3ccc(NS(=O)(=O)c4ccc(Cl)cc4)cc3C(=O)N([C@H](C)CO)C[C@H]2C)cc1`: “inactive”.
`OCCN1CCN(c2ncnc3c2ncn3[C@H]2CN(Cc3cccc(C(F)(F)F)c3)C[C@@H](CO)O2)CC1`: the cytotoxicity call was “inactive”.
The same measure for `COc1cc(O)c(C(=O)c2ccccc2)cc1S(=O)(=O)O`: “inactive”; for `COC(=O)C(CC#Cc1ccc2c(c1)[C@]1(C(=O)N2)[C@H](c2ccccc2OCCO)N2[C@H](c3ccccc3)[C@H](c3ccccc3)OC(=O)[C@H]2[C@@H]1C(=O)N1CCc2cc(OC)c(OC)cc2C1)C(=O)OC`: “inactive”; for `CN(C)c1nc(SCC(N)=O)nc(N(C)C)n1`: “inactive”.
With `CC(C)c1cccc(C(C)C)c1NC(=O)Cc1cccs1`, the cytotoxicity call is “inactive”.
